These results are taken from PubChem BioAssay (NCATS).

Each structure is given as a SMILES string. A number with no mark means an inactive call. Results filed as inconclusive are left out. Activity calls are given as the source filed them. Calls come from the whole dose curve; as a rule, active = well fitted curve in the direction sought with a large enough effect; inconclusive = small, poorly fitted or top-dose-only effect, or another doubt; inactive = no such curve, though single readings can be large; an effect the other way counts as inactive or inconclusive.

For assay [1], the system named is AS120. As to the kind of experiment: qHTS profiling for inhibitors of Plasmodium falciparum proliferation (AID 504749). Note: nearly all actives have a fitted effect of over 60% in size. Note: potency is the fitted concentration of half-maximal effect. To be noted: P. falciparum in erythrocytes, SYBR Green DNA, 72 h; series mostly up to 28.7 µM. Summed up:
(§1)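 Quantitative HTS: compounds pinned into medium, infected erythrocytes added (0.3% parasitemia, 2.5% hematocrit), 72 h culture at 37 C under 5% CO2. Saponin/Triton lysis with SYBR Green I, overnight RT, then fluorescence read.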
Background: In qHTS, concentration-response curves come from the screen itself.

Assay [2] concerns ATS189. The description is as above. Conditions: P. falciparum in erythrocytes, SYBR Green DNA, 72 h; series mostly up to 12.8 µM. Summed up: as §1
For assay [3], the system named is CP185. The assay is described as above. To be noted: P. falciparum in erythrocytes, SYBR Green DNA, 72 h; series mostly up to 12.8 µM. Summed up: as §1
The test system of assay [4] is CP192. The description is as above. Conditions: P. falciparum in erythrocytes, SYBR Green DNA, 72 h; series mostly up to 28.7 µM. Summed up: as §1
Assay [5] deals with CP194. The description is as above. To be noted: P. falciparum in erythrocytes, SYBR Green DNA, 72 h; series mostly up to 12.8 µM. Summed up: as §1
Assay [6] deals with CP203. The assay is described as above. Conditions: P. falciparum in erythrocytes, SYBR Green DNA, 72 h; series mostly up to 12.8 µM. Summed up:
as §1

The subject of assay [7] is CP237. The assay is described as above. Conditions: P. falciparum in erythrocytes, SYBR Green DNA, 72 h; series mostly up to 12.8 µM. Summed up:
as §1

The subject of assay [8] is CP247. The assay is described as above. To be noted: P. falciparum in erythrocytes, SYBR Green DNA, 72 h; series mostly up to 12.8 µM. Summed up:
as §1

The test system of assay [9] is CP291. The assay is described as above. To be noted: P. falciparum in erythrocytes, SYBR Green DNA, 72 h; series mostly up to 12.8 µM. Summed up:
as §1

Assay [10] has as its system CP305. The assay is described as above. Conditions: P. falciparum in erythrocytes, SYBR Green DNA, 72 h; series mostly up to 12.8 µM. Summed up: as §1
Assay [11] deals with DIV30. The assay is described as above. To be noted: P. falciparum in erythrocytes, SYBR Green DNA, 72 h; series mostly up to 12.8 µM. Summed up: as §1
Assay [12] relates to P94_40. The description is as above. Conditions: P. falciparum in erythrocytes, SYBR Green DNA, 72 h; series mostly up to 12.8 µM. Summed up:
as §1

Assay [13] relates to TAB109. Described as above. To be noted: P. falciparum in erythrocytes, SYBR Green DNA, 72 h; series mostly up to 12.8 µM. Summed up: as §1
For assay [14], the system named is TAB113. The assay is described as above. Conditions: P. falciparum in erythrocytes, SYBR Green DNA, 72 h; series mostly up to 12.8 µM. Summed up:
as §1

Assay [15] addresses Cytochrome P450 1A2 (Homo sapiens) (UniProt P05177). In words: qHTS for inhibitors of CYPIA2 against the NCATS DSHEA and TCM libraries (AID 1919976). Note: potency is the fitted concentration of half-maximal effect. To be noted: recombinant CYP1A2 enzyme activity, luminescence; series mostly up to 37 µM. Summed up:
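Reaction started with 1x NADPH regeneration solution and run 30-45 min, room temperature, protected from light, after compounds sat 15 min with CYP1A2 and pro-luciferin substrate. P450-Glo detection gave luminescence; furafylline served as control.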

Assay [16] in a line: qHTS Counterscreen for compound interference against the NCATS DSHEA and TCM libraries (AID 1919978). Note: % of control where 0% means no effect. Conditions: firefly luciferase detection reagent interference, luminescence. Summed up:
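Read-out is luminescence after 30 min at RT with luciferin detection reagent. Before that, compounds (19.5 nM to 39.8 uM final) sat 15 min at RT with 1 uM D-luciferin or 100 mM potassium phosphate buffer. PTC124 served as intraplate control.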

Assay [17] in a line: Dual reporter qHTS for agonist of Pregnane X Receptor (hPXR) against the NCATS DSHEA and TCM libraries: Fluorescence readout (AID 1920058). Note: 0% is about no effect. Conditions: PXR dual reporter cells; series mostly up to 40 µM. Summed up:
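Viability readout (CellTiter-Fluor, 405/540 nm, 1 h) from agonist-mode PXR dual reporter in hPXR-Luc HepG2 cells. Substances ~24 h, 37 °C, 5% CO2; rifampicin reference, tetraoctyl ammonium bromide cytotoxic control.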

In assay [18] the target is Nuclear receptor subfamily 1 group I member 2 (Homo sapiens) (UniProt O75469). In words: Dual reporter qHTS for agonist of Pregnane X Receptor (hPXR) against the NCATS DSHEA and TCM libraries: Luminescence readout (AID 1920059). Note: 0% is about no effect. Conditions: hPXR dual reporter cells, luciferase luminescence agonist; series mostly up to 40 µM. Summed up:
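hPXR-LucHepG2 cells in phenol red-free DMEM with 5% charcoal-stripped FBS, 2000 cells/well, attached 5 h, then exposed 24 h at 37C to compounds; rifampicin as positive agonist control (2.8 nM–92 uM). Luciferase luminescence read.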

Assay [19] has the same target. In words: Dual reporter qHTS for antagonist of Pregnane X Receptor (hPXR) against the NCATS DSHEA and TCM libraries: Luminescence Readout (AID 1920060).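 Note: HepG2 cells carrying hPXR luciferase reporter stimulated with rifampicin at 2 µM; 0% is about no effect.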 Conditions: hPXR dual reporter cells, luciferase luminescence, antagonist mode; series mostly up to 40 µM. Summed up:
(§2)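 In antagonist mode, 2 uM rifampicin was added to hPXR-Luc HepG2 cells alongside test substances, incubated 24 h at 37 C; luminescence gave reporter activity, and CellTiter-Fluor fluorescence (405/540 nm) gave viability.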

Assay [20] is described as follows: Dual reporter qHTS for antagonist of Pregnane X Receptor (hPXR) against the NCATS DSHEA and TCM libraries: Fluorescence Readout (AID 1920061). Note: 0% is about no effect. Conditions: PXR dual reporter cells, antagonist mode; series mostly up to 40 µM. Summed up: as §2

Chain of Cytochrome P450 1A2 (Homo sapiens) (P05177 whole entry, looked up): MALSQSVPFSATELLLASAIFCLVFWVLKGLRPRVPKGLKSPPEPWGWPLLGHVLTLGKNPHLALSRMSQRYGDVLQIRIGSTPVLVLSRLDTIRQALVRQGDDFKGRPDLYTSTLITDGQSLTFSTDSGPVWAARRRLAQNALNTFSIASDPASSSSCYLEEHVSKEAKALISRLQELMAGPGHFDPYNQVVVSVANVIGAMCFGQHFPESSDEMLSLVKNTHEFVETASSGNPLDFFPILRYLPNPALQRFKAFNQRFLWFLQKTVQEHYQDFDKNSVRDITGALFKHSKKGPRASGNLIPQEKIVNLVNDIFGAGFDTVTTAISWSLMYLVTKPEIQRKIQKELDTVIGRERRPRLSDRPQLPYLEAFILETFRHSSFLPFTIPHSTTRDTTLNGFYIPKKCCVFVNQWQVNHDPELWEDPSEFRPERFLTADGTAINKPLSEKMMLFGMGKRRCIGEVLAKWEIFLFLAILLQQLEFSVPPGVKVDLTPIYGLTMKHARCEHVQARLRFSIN
Chain of Nuclear receptor subfamily 1 group I member 2 (Homo sapiens) (O75469 whole entry, looked up): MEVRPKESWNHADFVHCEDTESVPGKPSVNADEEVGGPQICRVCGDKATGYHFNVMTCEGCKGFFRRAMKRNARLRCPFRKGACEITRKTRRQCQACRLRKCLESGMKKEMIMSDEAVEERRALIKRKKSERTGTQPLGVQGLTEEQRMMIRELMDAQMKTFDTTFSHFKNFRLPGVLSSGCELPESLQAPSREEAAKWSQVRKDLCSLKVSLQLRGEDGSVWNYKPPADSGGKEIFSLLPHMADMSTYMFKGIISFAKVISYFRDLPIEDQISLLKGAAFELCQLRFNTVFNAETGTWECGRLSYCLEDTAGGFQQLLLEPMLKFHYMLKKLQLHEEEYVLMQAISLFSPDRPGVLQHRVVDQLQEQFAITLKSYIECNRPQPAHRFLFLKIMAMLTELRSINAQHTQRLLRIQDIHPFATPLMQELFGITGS

Consider `Cc1cc(/C=C\c2ccc3cc(N(C)C)ccc3[n+]2C)c(C)n1-c1ccccc1`, for which the Potency in [1] is 3160 nM (active); in [2], 3160 nM (active); in assay [3], 1580 nM (active); in assay [4], 2030 nM (active); in assay [5], 2870 nM (active); in [6], 2280 nM (active). The Potency is 562 nM (active) in assay [7]; 3550 nM (active) in assay [8]; 3610 nM (active) in assay [9]; 2560 nM (active) in assay [10]; 2560 nM (active) in assay [11]; 1000 nM (active) in assay [12]. For the same compound, the Potency in [13] is 1410 nM (active); in assay [14] it was 1780 nM (active).

With `CN(C)CC/C=C1\c2ccccc2CSc2ccccc21`, the Potency result in [4] was “inactive”.

As to `O=c1cc(-c2ccc(O)cc2)oc2cc(O[C@H]3OC(CO)C(O)C(O)C3O)cc(O)c12` (stereo partly specified), the Potency result in assay [15] is “inactive”. Besides, the max response in assay [16] was -0.179%. Also, the compound was classed as inactive in assay [17], in assay [18], in assay [19] and in assay [20].

Take `O=c1ccc2ccc(O)cc2o1`: in assay [15], the Potency result is “inactive”. In addition, the max response in assay [16] was 2.6%. Moreover, the outcome in [17], in [18], in assay [19] and in assay [20] was inactive.

Consider `CC(C)N1CCN(c2ccc(OC[C@@H]3CO[C@@](Cn4cncn4)(c4ccc(Cl)cc4Cl)O3)cc2)CC1`, for which the Potency result in [1], in [2], in assay [3], in [5], in [6] and in assay [7] was “inactive” each time. Moreover, the Potency entry in assay [8], in assay [9], in assay [10], in assay [11], in assay [12] and in assay [13] was “inactive” each time. The Potency entry in assay [14] was “inactive”.

For `NC(Cc1c[nH]c2ccccc12)C(=O)O` (stereo unspecified), the Potency in assay [15] was 3550 nM (active). Besides, in assay [16], the max response was 1.56%. For the same compound, the compound was called inactive in assay [17], in [18], in assay [19] and in [20].
